Results taken from PubChem BioAssay (NCI).
The panel holds about 83,000 compounds, 20% with a hit somewhere; the sample as a whole holds those more often.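 The endpoint reported here, percent growth, reads 100 for growth as untreated, 0 for no net growth and -100 for all cells dead.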 Calls of active or inactive are those of the source. Rule for the calls: active = growth percent below 10; inactive = the rest.

What was measured:
Test in all cases: NCI-60 one-dose screen, 48 h (100 = growth as untreated, 0 = no growth, -100 = all killed)
Details in all cases: 10 µM unless noted
[1] = system: DU-145 prostate
[2] = system: K-562 leukemia
[3] = system: MALME-3M melanoma
[4] = system: MDA-MB-231 breast
[5] = system: SF-268 CNS
[6] = system: SF-295 CNS
[7] = system: SF-539 CNS
[8] = system: UACC-257 melanoma
[9] = system: M14 melanoma
[10] = system: RXF 393 renal

Measured: growth

COc1ccccc1/C=N/NC1=NC2C(N1)N(C)C(=O)N2C (stereo unspecified)
inactive: [1] 112% | [2] 99.5% | [3] 93.6% | [4] 99.8% | [5] 101% | [6] 104% | [7] 97.6% | [8] 98.3% | [9] 99.7%

FC(F)(F)c1cccc(Oc2ccc(Nc3ncnc4ccc(OCCCN5CCOCC5)cc34)cc2Cl)c1
inactive: [1] 43% | [4] 22.4% | [5] 55.6% | [6] 25.7% | [7] 60.8% | [8] 40.1%
active: [2] 1.77% | [3] -4.17% | [9] -36%

COc1ccc(C(O)c2cc3c(N)c(C(=O)Nc4ccccc4)sc3nc2C)cc1 (stereo unspecified)
inactive: [3] 48.5% | [5] 28.3% | [8] 49.4% | [9] 14.3%
active: [1] 2.39% | [2] 3.59% | [4] -11.2% | [6] -13.3% | [7] -25.8%

COc1cc(-c2nc3sccn3c2-c2ccnc(NCCNS(=O)(=O)c3ccc(F)cc3)n2)ccc1F
inactive: [1] 19.6% | [4] 22.3% | [5] 19% | [7] 31.2%
active: [2] 5.81% | [3] -34.2% | [6] 4.27% | [8] -12.7% | [9] 9.49%

CCOC(=O)c1ccc(Nc2ccnc(SCC(=O)c3ccc(C#N)cc3)n2)cc1
inactive: [1] 79.4% | [2] 50.6% | [3] 80.9% | [4] 81.2% | [5] 78% | [6] 76.2% | [7] 83% | [8] 77.7% | [9] 50.5%

CSc1nnc2c(=O)n(C)c(=O)n(C)c2n1
inactive: [1] 100% | [2] 86.1% | [3] 114% | [4] 105% | [5] 108% | [6] 130% | [7] 109% | [8] 123% | [9] 102%

COc1ccc(C(O)c2cc3c(N)c(C(=O)Nc4cccc(Br)c4C)sc3nc2C)cc1 (stereo unspecified)
inactive: [3] 47.3% | [5] 30.1% | [6] 18.5% | [8] 47.8% | [9] 18.9%
active: [1] 9.81% | [2] 5.92% | [4] 5.97% | [7] -3.14%

Cc1c(C2=CCCCC2)c2ccccn2c1C(=O)c1cccc(S(=O)(=O)N2CCOCC2)c1
inactive: [1] 98.3% | [2] 57.4% | [3] 73.5% | [4] 92% | [5] 75% | [6] 34.6% | [7] 97.2% | [8] 86.8% | [9] 61.9%

CCN(CC)CCCC(C)Nc1cc(-c2cccc(OC(F)(F)F)c2)nc2ccc(N3CCCC3)cc12 (stereo unspecified)
active: [2] -46.5% | [3] -93% | [4] -50.3% | [7] -91.7% | [8] -81.1% | [9] -81.9%
inactive: [1] 37% | [5] 26% | [6] 28.3%

COc1ccc(/C=N/NC(=O)c2cccc3cc[nH]c23)cc1O
active: [6] -20.3% | [7] -18.8% | [9] 0.307%
inactive: [1] 28.3% | [2] 27.8% | [3] 43% | [4] 55.2% | [5] 53% | [8] 47.3%

Cc1nc2sc(C(=O)Nc3ccccc3)c(N)c2cc1C(=O)c1ccc(C(F)(F)F)cc1
inactive: [1] 106% | [2] 101% | [3] 101% | [4] 101% | [5] 101% | [6] 94.2% | [7] 93.5% | [8] 101% | [9] 93.4%

O=C1Nc2c(ccc(Cl)c2Cl)/C1=C/c1ccc([N+](=O)[O-])cc1
inactive: [1] 108% | [2] 89.5% | [3] 84.4% | [4] 94.2% | [5] 93.3% | [6] 76.7% | [7] 95.4% | [8] 72% | [9] 104%

COc1cccc(/C=C2\COc3ccc(-c4ccccc4)cc3C2=O)c1
active: [1] -40.2% | [2] -2.92% | [5] 4.23% | [6] -44.8% | [7] -29.8%
inactive: [3] 101% | [4] 32.3% | [8] 49.2% | [9] 23.6%

COc1ccc(-c2c(-c3ccccc3)noc2N)cc1OC
inactive: [1] 104% | [2] 95% | [3] 102% | [4] 120% | [5] 107% | [6] 103% | [7] 115% | [8] 88.3% | [9] 98.4%

O=C(O)c1cn(C2CC2)c2cc(N3CCN(C(=O)C[n+]4cccc5ccccc54)CC3)c(F)cc2c1=O
active: [3] -41.7%
inactive: [1] 91.7% | [4] 99.8% | [5] 68.2% | [6] 107% | [7] 69.1% | [8] 82.3% | [9] 64.8%

CCOC(=O)Oc1c(OC)cc(C(=O)O[C@@H]2C[C@@H]3CN4CCc5c([nH]c6cc(OC)ccc56)[C@H]4C[C@@H]3[C@H](C(=O)OC)[C@H]2OC)cc1OC
inactive: [1] 81.5% | [3] 58.9% | [4] 43.2% | [10] 89.8% | [5] 75.2% | [6] 74.3% | [7] 79.9% | [8] 94% | [9] 72.1%

Cc1ccc(C(c2c(O)c3cc(Br)ccc3[nH]c2=O)c2c(O)c3cc(Br)ccc3[nH]c2=O)cc1
inactive: [1] 102% | [3] 91% | [4] 70.5% | [5] 87.1% | [6] 75.6% | [7] 91.2% | [8] 98.3% | [9] 93.3%

O=c1[nH]c2c(s1)CCCC2CN1CCCCC1 (stereo unspecified)
inactive: [1] 109% | [3] 107% | [4] 133% | [5] 98.7% | [6] 104% | [7] 105% | [8] 92% | [9] 90.6%

O=C(Nc1ccccc1)Oc1ccccc1-c1ccccc1
inactive: [1] 105% | [3] 95% | [4] 109% | [5] 96.2% | [6] 97.4% | [7] 105% | [8] 80.8% | [9] 85.2%

COc1ccc(/C=C/C(=O)c2ccc(Nc3ncnc4ccccc34)cc2)cc1OC
inactive: [1] 83.1% | [3] 101% | [4] 72.1% | [5] 68.1% | [6] 79.6% | [7] 98.1% | [8] 98.6% | [9] 64.7%

COc1cc2nc(-c3ccc(C#N)cc3)[nH]c(=O)c2cc1OC
active: [8] -1.56%
inactive: [1] 105% | [3] 263% | [4] 94% | [5] 100% | [6] 95.9% | [7] 101% | [9] 87.7%

Cc1cc2nc(-c3ccccc3)c(-c3ccccc3)nc2cc1C
inactive: [1] 112% | [3] 113% | [4] 94.5% | [10] 111% | [5] 116% | [6] 90% | [7] 109% | [8] 117% | [9] 113%

Cn1c2c(Cl)c(Cl)ccc2c2cc(N)[nH]c(=O)c21
inactive: [1] 84.2% | [3] 102% | [4] 68.5% | [5] 80.9% | [6] 53.7% | [7] 82.8% | [8] 97.9% | [9] 97.8%

Cc1ccc(/C=C/C(=O)c2ccc(N)cc2)c(C)c1
inactive: [1] 78.3% | [4] 56.8% | [5] 36.6% | [6] 95.5% | [7] 91% | [8] 108% | [9] 50.6%
active: [3] -75.6%

O=C1OC(=O)C2C1CC=CC2c1ccccc1 (stereo unspecified)
inactive: [1] 94% | [3] 78.8% | [4] 93.7% | [10] 102% | [5] 91.1% | [6] 95.8% | [7] 88.3% | [8] 107% | [9] 97.4%

O=C(O)CNC(=O)CN1C(=O)c2ccccc2C1=O
inactive: [1] 120% | [2] 85.8% | [3] 98.6% | [4] 114% | [5] 106% | [6] 103% | [7] 107% | [8] 76.6% | [9] 92.7%
